Results filed as inconclusive are left out. Where a call stands in place of a potency, no number is given. Activity calls are given as the source filed them. The call rests on the fitted dose curve; in most records, active means well fitted inhibition curve with a large enough effect; inconclusive means small, poorly fitted or top-dose-only effect; inactive means flat fitted curve, though single readings scatter. *1 amine or outer side, *2 acyl side, *3 side chain or, on linkers, in order; H or OH if unused. Where a SMILES comes first, the peptide text is derived from it. Bridges are numbered along the chain shown (N, C = ends). [ ]: non-standard residue; d: D form. The star is where a group is joined. ξ: configuration not given here. X10 = NC1=NCCC(C(N[*:1])C(=O)[*:2])N1; ΔAla(3-NHCONH2) = NC(=O)NC=C(N)C(=O)O; ξβ3hOrn = NCCCC(N)CC(=O)*; Dap = NC[CH](N)C(=O)O
target: Phospholipid hydroperoxide glutathione peroxidase GPX4 (Homo sapiens) (UniProt P36969); test: Primary qHTS Assay for Inhibitors of Recombinant Selenoprotein Glutathione Peroxidase 4 (GPX4) (AID 1845192); settings: recombinant GPX4, GR-coupled NADPH fluorescence, 15 min; series mostly up to 50 µM; further: nearly all actives have a fitted effect of over 65% in size
Sequence (P36969 whole entry, looked up): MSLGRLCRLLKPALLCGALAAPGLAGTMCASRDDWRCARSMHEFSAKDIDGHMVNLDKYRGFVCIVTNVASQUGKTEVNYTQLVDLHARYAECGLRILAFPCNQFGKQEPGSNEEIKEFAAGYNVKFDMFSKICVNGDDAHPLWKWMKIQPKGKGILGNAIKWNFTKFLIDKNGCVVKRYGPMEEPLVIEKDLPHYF
Summary of the method: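 Steps: GPX4 plus compound, 30 min RT; add GR/GSH/NADPH master mix; start with cumene hydroperoxide; read 340/450 nm fluorescence at 0 and 15 min. Finals were 200 nM GPX4, 1 mM GSH, 0.5 mM CHP, 0.5 mM NADPH, 100 nM GR.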
Potency means the concentration at half of the fitted maximal effect.

Row | SMILES | Potency | activity change, negative = inhibition
1 | COC(=O)c1cc(Cl)ccc1NS(=O)(=O)C(F)(F)F | inactive | –
2 | CN1C(=O)CC(C)(c2ccccc2)C1=O (configuration not stated) | inactive | –
3 | O=C(COCCOCCOCC(=O)Nc1c(I)cc(I)c(C(=O)O)c1I)Nc1c(I)cc(I)c(C(=O)O)c1I | inactive | –
4 | CC(=O)O[C@@H]1CC2C3CCc4cc(OC(=O)c5ccccc5)ccc4C3CCC2(C)[C@H]1OC(C)=O (some centres not stated) | inactive | –
5 | CCN(CC)CC(=O)Nc1c(C)cccc1C(=O)OC | inactive | –
6 | CN1C(CSCC(F)(F)F)Nc2cc(Cl)c(S(N)(=O)=O)cc2S1(=O)=O (configuration not stated) | inactive | –
7 | CC(=O)OCC(=O)[C@@]1(O)[C@H](OC(C)=O)C[C@H]2[C@@H]3CCC4=CC(=O)C=C[C@]4(C)[C@@]3(F)[C@@H](O)C[C@@]21C | inactive | –
8 | OC(CCCN1CCCCC1)(c1ccccc1)c1ccccc1 | inactive | –
9 | C[C@]12CCC(=O)C=C1CC[C@@H]1[C@@H]2[C@@H](O)C[C@@]2(C)[C@H]1CC[C@]2(O)C(=O)COC(=O)CCC(=O)O | inactive | –
10 | CN1CCCN(C(c2ccccc2)c2ccc(Cl)cc2)CC1 (configuration not stated) | inactive | –
11 | CN(C)CCOC(c1ccccc1)c1ccc(Br)cc1 (configuration not stated) | inactive | –
12 | N#C/C(=C1/SC[C@@H](c2ccc(Cl)cc2Cl)S1)n1ccnc1 | inactive | –
13 | Cc1ccc2c(Cl)cc(Cl)c(O)c2n1 | inactive | –
14 | NCCCC(N)CC(=O)NCC1NC(=O)C(CO)NC(=O)C(N)CNC(=O)C(C2CCN=C(N)N2)NC(=O)C(=CNC(N)=O)NC1=O (stereo not drawn) (H-[Dap]S[Dap](ξβ3hOrn)[ΔAla(3-NHCONH2)][X10]; lactam 1-C; configuration not given here) | – | 3.67% [at 0.409 µM] (inactive)
15 | CCOC(=O)Oc1ccc(CCNC(=O)[C@H](CCSC)NC(C)=O)cc1OC(=O)OCC | inactive | –
16 | Cc1c(F)cc2c(=O)c(C(=O)O)cn3c2c1CCC3C (configuration not stated) | inactive | –
17 | COc1c(N2C[C@@H]3CCCN[C@@H]3C2)c(F)cc2c(=O)c(C(=O)O)cn(C3CC3)c12 | 11.2 µM (active) | –
18 | Cc1ccc(O)cc1 | inactive | –
19 | Cc1oc(=O)oc1COC(=O)[C@@H]1N2C(=O)[C@@H](NC(=O)[C@H](N)c3ccccc3)[C@H]2SC1(C)C | inactive | –

Row | SMILES | Potency | activity change, negative = inhibition
20 | CCCCOCCOC(=O)c1cccnc1 | inactive | –
21 | NS(=O)(=O)c1ccc(N2CCCCS2(=O)=O)cc1 | inactive | –
22 | Cc1ccc(Cl)c(OCC(O)CNC(C)(C)C)c1 (configuration not stated) | inactive | –
23 | CC(=O)OCC(=O)[C@@]1(O)CCC2C3CCC4=CC(=O)CC[C@]4(C)C3[C@@H](O)C[C@@]21C (some centres not stated) | inactive | –
24 | C[C@H]1C[C@@H]2[C@H]([C@@H](O)C[C@@]3(C)[C@H]2CC[C@]3(O)C(=O)CO)[C@@]2(C)C=CC(=O)C=C12 | inactive | –
25 | CCOC(=O)NNc1nncc2ccccc12 | inactive | –
26 | O=C(C1CCCCC1)N1CC(=O)N2CCCc3ccccc3C2C1 (configuration not stated) | inactive | –
27 | CN(C)CCN(Cc1ccsc1)c1ccccn1 | inactive | –
28 | CC(C)(C)C(O)/C=C/c1ccc2c(c1)OCO2 (configuration not stated) | inactive | –
29 | CCOc1c(N2CCOCC2)cnn(C)c1=O | inactive | –
30 | Cc1cccc(C)c1NC(=O)c1cc(S(N)(=O)=O)c(Cl)cc1O | inactive | –
31 | CCCC(=O)O[C@]1(C(=O)CCl)[C@@H](C)C[C@H]2[C@@H]3CCC4=CC(=O)C=C[C@]4(C)[C@@]3(F)C(=O)C[C@@]21C | inactive | –
32 | CCOC(=O)C1=C(C)NC(C)=C(C(=O)OCC)C1c1ccccc1/C=C/C(=O)OC(C)(C)C | inactive | –
33 | C[C@@H]1C[C@H]2[C@@H]3CCC4=CC(=O)C=C[C@]4(C)[C@@]3(F)[C@@H](O)C[C@]2(C)[C@@]1(O)C(=O)COC(=O)c1ccncc1 | inactive | –
34 | COc1ccc(-n2nc(CCC(=O)N(C)O)cc2-c2ccc(Cl)cc2)cc1 | inactive | –
35 | CCCCCCCCCCCCCCCCCCNC(=O)OC1CCN(C(=O)OC[C@H](COC(=O)N(Cc2cccc[n+]2CC)C(=O)c2ccccc2OC)OC)CC1 | inactive | –
36 | O=C(OCC(O)CO)c1ccccc1Nc1ccnc2c(C(F)(F)F)cccc12 (configuration not stated) | inactive | –
37 | CCCCCC1Nc2cc(C(F)(F)F)c(S(N)(=O)=O)cc2S(=O)(=O)N1 (configuration not stated) | inactive | –
